# Reference: PubChem BioAssay (EPA / NIEHS)
# Inconclusive results are not listed. Active and inactive are the calls of the source. The calls were made as follows: active = hit-call score of the fitted dose curve at least 0.9, where 1 is the maximum; inconclusive = response in the unintended direction; inactive = score below 0.9.
# Legend:
# [1] = target: human Adenosine A1 Receptor (AdoRA1), ADORA1 (gene 134) (UniProt P30542); test: NVS_GPCR_hAdoRA1: NovaScreen (NVS) G Protein-Coupled Receptor Assay for human Adenosine A1 Receptor (AdoRA1) (AID 2283254)
# human Adenosine A1 Receptor (AdoRA1), ADORA1 (gene 134), sequence (P30542 whole entry, looked up): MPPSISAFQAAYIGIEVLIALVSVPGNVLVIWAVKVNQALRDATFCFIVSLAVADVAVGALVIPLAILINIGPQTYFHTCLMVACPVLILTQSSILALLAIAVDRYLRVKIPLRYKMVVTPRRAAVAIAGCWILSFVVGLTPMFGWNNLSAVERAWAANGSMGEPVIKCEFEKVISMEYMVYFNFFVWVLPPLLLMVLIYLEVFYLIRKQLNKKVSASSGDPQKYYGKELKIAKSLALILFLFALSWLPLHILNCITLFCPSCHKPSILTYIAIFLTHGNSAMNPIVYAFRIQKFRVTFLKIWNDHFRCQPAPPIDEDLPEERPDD
# Outline: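 Radioligand competition binding on human cortical membranes, 1 h after compound addition; bound radioactivity read by filtration and scintillation counting. Loss of signal versus DMSO baseline scored as displacement; primary screen duplicate at 25 uM, actives retested in concentration series.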
# [2] = target: human Adenosine A2a Receptor (AdoRA2a), ADORA2A (gene 135) (UniProt P29274); test: NVS_GPCR_hAdoRA2a: NovaScreen (NVS) G Protein-Coupled Receptor Assay for human Adenosine A2a Receptor (AdoRA2a) (AID 2283256)
# human Adenosine A2a Receptor (AdoRA2a), ADORA2A (gene 135), sequence (P29274 whole entry, looked up): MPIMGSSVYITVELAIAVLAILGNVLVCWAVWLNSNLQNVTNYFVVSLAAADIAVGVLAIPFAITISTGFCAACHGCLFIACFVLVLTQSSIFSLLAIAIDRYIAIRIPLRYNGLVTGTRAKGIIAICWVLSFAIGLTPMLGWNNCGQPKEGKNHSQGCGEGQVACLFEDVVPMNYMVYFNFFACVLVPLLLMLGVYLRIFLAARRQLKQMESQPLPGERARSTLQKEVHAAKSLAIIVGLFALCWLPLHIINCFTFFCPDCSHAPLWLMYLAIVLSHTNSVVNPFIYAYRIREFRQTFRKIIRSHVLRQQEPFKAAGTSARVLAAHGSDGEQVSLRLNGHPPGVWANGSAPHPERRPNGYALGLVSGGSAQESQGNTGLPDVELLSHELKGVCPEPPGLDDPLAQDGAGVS
# Outline: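 HEK293-derived receptor preparation, radioligand displacement, 1.5 h, filtration + scintillation read. Loss of bound signal scored vs DMSO. Single-point 25 uM in duplicate first, then concentration-response for actives.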
# [3] = target: human Serotonin, 5-Hydroxytryptamine Receptor 7 (5HT7), HTR7 (gene 3363) (UniProt P34969); test: NVS_GPCR_h5HT7: NovaScreen (NVS) G Protein-Coupled Receptor Assay for human Serotonin, 5-Hydroxytryptamine Receptor 7 (5HT7) (AID 2283255);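 also: hits reduce specific radioligand binding relative to DMSO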
# human Serotonin, 5-Hydroxytryptamine Receptor 7 (5HT7), HTR7 (gene 3363), sequence (P34969 whole entry, looked up): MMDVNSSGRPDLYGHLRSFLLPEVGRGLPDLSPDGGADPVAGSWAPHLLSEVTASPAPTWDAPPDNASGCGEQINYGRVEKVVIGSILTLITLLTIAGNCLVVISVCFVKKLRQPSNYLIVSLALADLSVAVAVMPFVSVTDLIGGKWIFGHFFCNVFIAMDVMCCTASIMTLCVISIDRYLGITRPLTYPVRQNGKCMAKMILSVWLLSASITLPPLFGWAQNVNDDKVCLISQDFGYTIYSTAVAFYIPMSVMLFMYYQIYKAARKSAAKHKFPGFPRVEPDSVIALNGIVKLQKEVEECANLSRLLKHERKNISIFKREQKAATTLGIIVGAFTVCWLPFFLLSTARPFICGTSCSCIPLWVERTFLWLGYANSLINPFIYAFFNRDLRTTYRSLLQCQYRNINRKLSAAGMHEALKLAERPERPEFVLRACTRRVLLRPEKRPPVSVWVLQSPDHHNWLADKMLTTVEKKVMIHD
# Outline: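 Filter-bound radioactivity counted after 1 h, with loss of specific radioligand binding fitted against DMSO. Membrane protein came from CHO cells expressing human 5HT7. Chemicals were tested first at 25 uM in duplicate, then in concentration series if active.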
# [4] = target: Muscarinic acetylcholine receptor M2 (Homo sapiens) (UniProt P08172); test: NVS_GPCR_hM2: NovaScreen (NVS) G Protein-Coupled Receptor Assay for human Muscarinic, M2 Receptor (AID 2283273)
# Muscarinic acetylcholine receptor M2 (Homo sapiens), sequence (P08172 whole entry, looked up): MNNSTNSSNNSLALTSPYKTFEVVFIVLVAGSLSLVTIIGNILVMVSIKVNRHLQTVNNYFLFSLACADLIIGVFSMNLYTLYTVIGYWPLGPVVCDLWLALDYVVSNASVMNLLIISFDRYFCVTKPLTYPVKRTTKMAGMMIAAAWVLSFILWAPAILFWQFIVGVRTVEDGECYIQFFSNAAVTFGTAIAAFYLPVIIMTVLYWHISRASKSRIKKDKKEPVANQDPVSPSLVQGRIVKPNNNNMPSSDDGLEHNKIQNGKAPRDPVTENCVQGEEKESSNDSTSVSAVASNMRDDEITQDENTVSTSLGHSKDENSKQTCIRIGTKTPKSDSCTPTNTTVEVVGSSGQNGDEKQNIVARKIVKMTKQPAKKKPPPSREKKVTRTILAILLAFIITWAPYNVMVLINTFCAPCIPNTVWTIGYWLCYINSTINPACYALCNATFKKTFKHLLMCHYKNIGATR
# Outline: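 Filter-based radiodetection read bound radioligand 1 h after dosing CHO-derived membrane protein. Single-concentration duplicates (25 uM) first, then concentration-response for actives; signal loss versus DMSO scored.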
# [5] = target: human Muscarinic, M4 Receptor, CHRM4 (gene 1132) (UniProt P08173); test: NVS_GPCR_hM4: NovaScreen (NVS) G Protein-Coupled Receptor Assay for human Muscarinic, M4 Receptor (AID 2283274)
# human Muscarinic, M4 Receptor, CHRM4 (gene 1132), sequence (P08173 whole entry, looked up): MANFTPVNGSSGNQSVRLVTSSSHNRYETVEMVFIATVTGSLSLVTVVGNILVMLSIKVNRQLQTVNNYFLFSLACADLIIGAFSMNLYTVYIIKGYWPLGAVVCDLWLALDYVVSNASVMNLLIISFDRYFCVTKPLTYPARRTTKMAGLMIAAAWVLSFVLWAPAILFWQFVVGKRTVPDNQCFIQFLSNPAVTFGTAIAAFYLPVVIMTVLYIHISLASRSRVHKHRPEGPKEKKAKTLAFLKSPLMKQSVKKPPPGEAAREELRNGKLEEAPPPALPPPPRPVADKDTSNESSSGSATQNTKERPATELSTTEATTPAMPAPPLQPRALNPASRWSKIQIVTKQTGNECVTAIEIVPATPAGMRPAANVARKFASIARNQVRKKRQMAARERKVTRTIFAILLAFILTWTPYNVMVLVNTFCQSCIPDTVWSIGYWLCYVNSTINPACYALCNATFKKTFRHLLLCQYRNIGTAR
# Outline: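 Filter-based scintillation counting of radioligand bound to CHO-expressed human M4 preparations after 1 h; loss of signal fitted versus DMSO. Initial duplicate testing at 25 uM, concentration-response follow-up for actives.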
# [6] = target: human Endothelin Receptor Type B (ETB), EDNRB (gene 1910) (UniProt P24530); test: NVS_GPCR_hETB: NovaScreen (NVS) G Protein-Coupled Receptor Assay for human Endothelin Receptor Type B (ETB) (AID 2283267)
# human Endothelin Receptor Type B (ETB), EDNRB (gene 1910), sequence (P24530 whole entry, looked up): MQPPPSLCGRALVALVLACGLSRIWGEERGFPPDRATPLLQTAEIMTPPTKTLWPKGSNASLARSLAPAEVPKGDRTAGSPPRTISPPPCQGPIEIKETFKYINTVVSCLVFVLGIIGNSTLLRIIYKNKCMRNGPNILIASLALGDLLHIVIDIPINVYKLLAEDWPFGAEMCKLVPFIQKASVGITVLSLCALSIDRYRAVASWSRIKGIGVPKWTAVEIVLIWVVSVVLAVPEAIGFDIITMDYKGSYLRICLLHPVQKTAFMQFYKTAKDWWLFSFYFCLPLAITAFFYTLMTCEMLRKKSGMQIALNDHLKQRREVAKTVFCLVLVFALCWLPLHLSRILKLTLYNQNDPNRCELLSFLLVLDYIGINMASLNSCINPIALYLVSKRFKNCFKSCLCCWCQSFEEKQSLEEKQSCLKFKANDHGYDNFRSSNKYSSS
# Outline: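 Filter-based scintillation readout of radioligand displacement, 4 h, using membranes from human astrocytoma cells. Actives from a 25 uM duplicate screen were retested in concentration-response (top 50 uM) relative to DMSO baseline.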
# [7] = target: human Adrenergic, Alpha 2A Receptor (Adra2A), ADRA2A (gene 150) (UniProt P08913); test: NVS_GPCR_hAdra2A: NovaScreen (NVS) G Protein-Coupled Receptor Assay for human Adrenergic, Alpha 2A Receptor (Adra2A) (AID 2283257)
# Outline: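 Displacement of a specific radioligand from HT29 membrane protein was counted by filter scintillation after 1 h. Compounds were screened in duplicate at 25 uM, and actives were retested in concentration series. Fitting was positive-direction against DMSO.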
# [8] = target: human Adrenergic, Beta 1 Receptor (Adrb1), ADRB1 (gene 153) (UniProt P08588); test: NVS_GPCR_hAdrb1: NovaScreen (NVS) G Protein-Coupled Receptor Assay for human Adrenergic, Beta 1 Receptor (Adrb1) (AID 2283258)
# human Adrenergic, Beta 1 Receptor (Adrb1), ADRB1 (gene 153), sequence (P08588 whole entry, looked up): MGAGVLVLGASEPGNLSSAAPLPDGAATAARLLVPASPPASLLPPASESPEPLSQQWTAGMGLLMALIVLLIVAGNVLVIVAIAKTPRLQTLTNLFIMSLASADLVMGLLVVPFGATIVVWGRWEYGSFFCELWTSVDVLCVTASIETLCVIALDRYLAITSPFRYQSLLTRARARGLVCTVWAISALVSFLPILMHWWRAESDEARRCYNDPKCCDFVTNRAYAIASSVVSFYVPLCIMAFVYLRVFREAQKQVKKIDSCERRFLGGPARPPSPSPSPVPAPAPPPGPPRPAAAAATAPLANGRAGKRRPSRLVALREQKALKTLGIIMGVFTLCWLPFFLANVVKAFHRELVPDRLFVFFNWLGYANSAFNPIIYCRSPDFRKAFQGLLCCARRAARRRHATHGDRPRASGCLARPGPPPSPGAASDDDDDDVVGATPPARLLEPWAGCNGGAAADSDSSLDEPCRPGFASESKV
# Outline: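 Membranes/protein extracted from human neuroepithelioma cells, radioligand competition binding read by filtration and scintillation 2 h post-dose. Single 25 uM duplicate screen, then concentration-response follow-up; DMSO as negative control.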
# [9] = target: Beta-2 adrenergic receptor (Homo sapiens) (UniProt P07550); test: NVS_GPCR_hAdrb2: NovaScreen (NVS) G Protein-Coupled Receptor Assay for human Adrenergic, Beta 2 Receptor (Adrb2) (AID 2283261)
# Beta-2 adrenergic receptor (Homo sapiens), sequence (P07550 whole entry, looked up): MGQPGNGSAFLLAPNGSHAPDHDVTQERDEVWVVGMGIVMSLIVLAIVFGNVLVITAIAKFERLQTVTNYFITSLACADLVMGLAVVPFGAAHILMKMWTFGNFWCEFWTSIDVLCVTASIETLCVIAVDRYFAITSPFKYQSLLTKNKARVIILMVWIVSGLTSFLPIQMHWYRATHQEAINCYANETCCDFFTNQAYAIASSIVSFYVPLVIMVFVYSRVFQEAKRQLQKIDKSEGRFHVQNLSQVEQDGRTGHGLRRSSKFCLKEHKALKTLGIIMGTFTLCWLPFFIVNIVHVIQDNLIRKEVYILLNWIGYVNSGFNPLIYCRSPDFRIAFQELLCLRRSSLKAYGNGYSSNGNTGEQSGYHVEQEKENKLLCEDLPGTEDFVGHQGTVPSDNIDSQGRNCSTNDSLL
# Outline: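 Compounds screened in duplicate at 25 uM, then actives in concentration series. Human beta-2 receptor from CHO material, cell-free; radioligand displacement after 1 h measured by filtration and scintillation against DMSO baseline.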
# [10] = target: human Adrenergic, Beta 3 Receptor (Adrb3), ADRB3 (gene 155) (UniProt P13945); test: NVS_GPCR_hAdrb3: NovaScreen (NVS) G Protein-Coupled Receptor Assay for human Adrenergic, Beta 3 Receptor (Adrb3) (AID 2283262)
# Outline: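 A cell-free filter binding assay read by scintillation counting, with displacement of a specific radioligand measured after 1 hour. The receptor source was SK-N-MC extracts (cells pretreated with isoproterenol and 8-bromo-cAMP). Compounds were first tested at 25 uM in duplicate and then in concentration series.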
# [11] = target: human Adrenergic, Alpha 2c Receptor (Adra2C), ADRA2C (gene 152) (UniProt P18825); test: NVS_GPCR_hAdra2C: NovaScreen (NVS) G Protein-Coupled Receptor Assay for human Adrenergic, Alpha 2c Receptor (Adra2C) (AID 2283259)
# human Adrenergic, Alpha 2c Receptor (Adra2C), ADRA2C (gene 152), sequence (P18825 whole entry, looked up): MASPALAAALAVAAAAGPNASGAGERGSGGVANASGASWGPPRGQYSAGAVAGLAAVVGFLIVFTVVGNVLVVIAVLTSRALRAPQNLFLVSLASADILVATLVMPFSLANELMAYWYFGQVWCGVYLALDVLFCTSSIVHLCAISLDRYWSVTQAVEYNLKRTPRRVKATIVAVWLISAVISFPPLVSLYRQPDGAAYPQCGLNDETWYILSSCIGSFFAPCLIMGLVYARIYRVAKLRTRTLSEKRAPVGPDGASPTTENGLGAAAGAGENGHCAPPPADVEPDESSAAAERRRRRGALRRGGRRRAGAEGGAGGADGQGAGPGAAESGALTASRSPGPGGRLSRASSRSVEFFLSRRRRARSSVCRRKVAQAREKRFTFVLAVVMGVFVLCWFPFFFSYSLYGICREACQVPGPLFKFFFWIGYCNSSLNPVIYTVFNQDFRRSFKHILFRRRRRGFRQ
# Outline: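 Screened first in duplicate at 25 uM, with actives then run as concentration series. Membranes from Sf9 cells were exposed for 1 h, and displacement of radioligand was counted after filtration, using DMSO as baseline.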
# [12] = target: human Dopamine Receptor D4.4 (DRD4.4), DRD4 (gene 1815) (UniProt P21917); test: NVS_GPCR_hDRD4.4: NovaScreen (NVS) G Protein-Coupled Receptor Assay for human Dopamine Receptor D4.4 (DRD4.4) (AID 2283264)
# human Dopamine Receptor D4.4 (DRD4.4), DRD4 (gene 1815), sequence (P21917 whole entry, looked up): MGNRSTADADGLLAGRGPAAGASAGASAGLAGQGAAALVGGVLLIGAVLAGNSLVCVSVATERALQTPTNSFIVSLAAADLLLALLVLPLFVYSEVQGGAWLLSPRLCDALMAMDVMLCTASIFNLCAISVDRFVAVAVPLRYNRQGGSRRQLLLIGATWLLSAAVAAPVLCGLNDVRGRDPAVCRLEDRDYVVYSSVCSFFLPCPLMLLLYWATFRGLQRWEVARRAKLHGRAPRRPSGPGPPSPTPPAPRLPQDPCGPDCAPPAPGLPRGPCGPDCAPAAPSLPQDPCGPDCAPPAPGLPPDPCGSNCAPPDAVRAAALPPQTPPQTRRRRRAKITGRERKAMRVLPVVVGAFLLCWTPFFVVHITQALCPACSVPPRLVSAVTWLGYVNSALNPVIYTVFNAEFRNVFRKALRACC
# Outline: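 Filter-binding assay with a tritiated or iodinated ligand, cell-free receptor prepared from CHO, 1 hour. Loss of bound radioactivity versus DMSO; single 25 uM duplicate screen, then concentration-response for actives.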
# [13] = target: D(1A) dopamine receptor (Homo sapiens) (UniProt P21728); test: NVS_GPCR_hDRD1: NovaScreen (NVS) G Protein-Coupled Receptor Assay for human Dopamine Receptor D1 (DRD1) (AID 2283269)
# D(1A) dopamine receptor (Homo sapiens), sequence (P21728 whole entry, looked up): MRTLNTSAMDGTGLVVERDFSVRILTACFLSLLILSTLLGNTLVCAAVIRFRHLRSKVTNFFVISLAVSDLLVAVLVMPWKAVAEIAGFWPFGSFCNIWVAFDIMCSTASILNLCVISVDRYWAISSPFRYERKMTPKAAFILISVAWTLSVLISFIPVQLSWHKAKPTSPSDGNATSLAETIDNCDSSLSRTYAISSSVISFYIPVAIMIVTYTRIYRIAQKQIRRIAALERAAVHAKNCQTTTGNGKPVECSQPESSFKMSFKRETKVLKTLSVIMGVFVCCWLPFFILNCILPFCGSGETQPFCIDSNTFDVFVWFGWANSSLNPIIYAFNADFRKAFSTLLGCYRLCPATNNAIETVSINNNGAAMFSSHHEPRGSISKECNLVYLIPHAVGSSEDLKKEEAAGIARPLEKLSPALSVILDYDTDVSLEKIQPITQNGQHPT
# Outline: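 Cell-free competition with radioligand, filter-trapped and scintillation-counted 1 h post-dose, using HEK293-derived human D1 preparation. Duplicate single-point testing at 25 uM first, then concentration series for actives; DMSO served as baseline, loss-of-signal scored.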
# [14] = target: Muscarinic acetylcholine receptor M3 (Homo sapiens) (UniProt P20309); test: NVS_GPCR_hM3: NovaScreen (NVS) G Protein-Coupled Receptor Assay for human Muscarinic, M3 Receptor (AID 2283272)
# Outline: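 Radioligand displacement binding on human M3 receptor in CHO-derived membranes, 1 h incubation, filter-based scintillation counting. Primary screen in duplicate at 25 uM; actives followed up in concentration series; loss of signal versus DMSO.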
# [15] = target: human Histamine 1 Receptor (H1), HRH1 (gene 3269) (UniProt P35367); test: NVS_GPCR_hH1: NovaScreen (NVS) G Protein-Coupled Receptor Assay for human Histamine 1 Receptor (H1) (AID 2283268)
# Outline: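 Filter-based scintillation detection of radioligand binding to human H1, 1 h incubation; chemicals screened in duplicate at 25 uM, then concentration-response; signal loss relative to DMSO taken as activity.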
# [16] = target: human Leukotriene B4 Receptor 1 (LTB4-BLT1), LTB4R (gene 1241) (UniProt Q15722); test: NVS_GPCR_hLTB4_BLT1: NovaScreen (NVS) G Protein-Coupled Receptor Assay for human Leukotriene B4 Receptor 1 (LTB4-BLT1) (AID 2283271)
# Outline: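 Cell-free human neutrophil receptor preparation, 1 h exposure, radioligand binding read by filter scintillation counting. Single 25 uM duplicate screen, then concentration series topping at 50 uM; binding loss scored against DMSO baseline.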
# [17] = target: human Endothelin Receptor Type A (ETA), EDNRA (gene 1909) (UniProt P25101); test: NVS_GPCR_hETA: NovaScreen (NVS) G Protein-Coupled Receptor Assay for human Endothelin Receptor Type A (ETA) (AID 2283265)
# Outline: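 Binding of radioligand to membrane protein extracted from SH-SY5Y cells was read by filtration and scintillation after 3 h. Compounds were screened at 25 uM in duplicate, with hits followed up in singleton concentration series to 50 uM.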
# [18] = target: Muscarinic acetylcholine receptor M5 (Homo sapiens) (UniProt P08912); test: NVS_GPCR_hM5: NovaScreen (NVS) G Protein-Coupled Receptor Assay for human Muscarinic, M5 Receptor (AID 2283275)
# Outline: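 Chemicals passing a primary duplicate screen at 25 uM were run as singleton concentration series, maximum 50 uM. Displacement of a specific radioligand from CHO-extracted receptor was read by filter scintillation after 1 h, relative to DMSO.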
# [19] = target: Type-1 angiotensin II receptor (Homo sapiens) (UniProt P30556); test: NVS_GPCR_hAT1: NovaScreen (NVS) G Protein-Coupled Receptor Assay for human Angiotensin II receptor type 1 (AT1) (AID 2283263)
# Outline: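 Hits from a 25 uM duplicate screen (threshold e.g. 30% inhibition) were run in concentration-response with 50 uM top concentration. Displacement of specific radioligand from KAN-TS membrane preparations measured after 3 h by filter scintillation, DMSO as baseline.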
structure (smiles),measurement,setting,value
C=CCCCCCCCCCCCC,outcome,[1],inactive
Cc1cc(Cc2ccc(N)c(C)c2)ccc1N,outcome,[2],inactive
NC(=Nc1ccccc1)Nc1ccccc1,AC50,[3],11.8 µM (active)
same,AC50,[4],19.8 µM (active)
same,AC50,[5],14.9 µM (active)
CC(N)=O,outcome,[6],inactive
CN(C)CCCN1c2ccccc2Sc2ccc(Cl)cc21,AC50,[7],1.43 µM (active)
same,AC50,[8],25 µM (active)
same,AC50,[9],17.1 µM (active)
same,AC50,[10],25 µM (active)
O=C(O)c1[nH]n(-c2ccc(S(=O)(=O)O)cc2)c(=O)c1N=Nc1ccc(S(=O)(=O)O)cc1,outcome,[3],inactive
same,outcome,[11],inactive
same,AC50,[12],16.5 µM (active)
same,AC50,[13],19.2 µM (active)
same,outcome,[14],inactive
same,outcome,[4],inactive
CSc1ccc(Oc2ccc(S(N)(=O)=O)cc2CN(C)C)cc1C,AC50,[3],12.5 µM (active)
same,AC50,[7],0.263 µM (active)
same,AC50,[11],5.83 µM (active)
same,outcome,[10],inactive
same,AC50,[12],25 µM (active)
same,AC50,[15],19.6 µM (active)
same,AC50,[13],5.11 µM (active)
same,outcome,[16],inactive
NCCOCCOCCN,outcome,[6],inactive
COC(=O)[C@H]1[C@H]2C[C@@H]3c4[nH]c5cc(OC)ccc5c4CCN3C[C@H]2C[C@@H](OC(=O)c2cc(OC)c(OC)c(OC)c2)[C@@H]1OC,AC50,[9],12.1 µM (active)
Cc1ccc(-c2cc(C(F)(F)F)nn2-c2ccc(S(N)(=O)=O)cc2)cc1,AC50,[8],4.96 µM (active)
CCCCCCCCCC[N+](C)(C)[O-],outcome,[10],inactive
CCN(CC)CCOc1ccc(C(=C(Cl)c2ccccc2)c2ccccc2)cc1,AC50,[1],11 µM (active)
same,AC50,[3],3.31 µM (active)
same,AC50,[2],11.6 µM (active) [middle of 4 runs]
same,AC50,[11],1.58 µM (active)
same,AC50,[9],18.2 µM (active)
same,outcome,[10],inactive
same,AC50,[12],17.3 µM (active)
same,AC50,[17],29.1 µM (active)
same,AC50,[6],32.3 µM (active)
same,AC50,[13],2.28 µM (active)
same,AC50,[5],4.2 µM (active)
same,AC50,[18],2.53 µM (active)
CCC(C)N(C)C(=O)c1cc2ccccc2c(-c2ccccc2Cl)n1 (stereo not given),AC50,[1],6.11 µM (active)
same,AC50,[2],7.37 µM (active)
same,AC50,[19],15.9 µM (active)
same,AC50,[15],15.9 µM (active)
CCCCC(CC)COC(=O)CCCCCCCC(=O)OCC(CC)CCCC (stereo not given),outcome,[8],inactive
Cn1cnc2c1c(=O)[nH]c(=O)n2C,outcome,[10],inactive
same,outcome,[13],inactive
same,outcome,[5],inactive
CC(=O)[C@@]1(O)CC[C@H]2[C@@H]3CCC4=CC(=O)CC[C@]4(C)[C@H]3CC[C@@]21C,AC50,[4],0.617 µM (active)
O=Cc1ccccc1C=O,outcome,[19],inactive
same,AC50,[17],19.2 µM (active)
same,AC50,[4],17 µM (active)
CCc1nc(N)nc(N)c1-c1ccc(Cl)cc1,AC50,[3],4.76 µM (active)
same,AC50,[7],4.81 µM (active)
same,outcome,[9],inactive
same,AC50,[12],5.9 µM (active)
same,AC50,[13],4.73 µM (active)
same,outcome,[14],inactive
same,AC50,[4],13.9 µM (active)
same,outcome,[5],inactive
